Only some compounds are listed: those with a hit (about 0.98% of all), similar ones and a draw of the others.
LANA-H2B inh – blocks KSHV LANA binding to histone H2A/H2B; Q9QR71; cell-free LANA-H2A/H2B peptide, fluorescence polarization; inhibition, % (test concentration not listed); 0.6% of 320,000 active; in the data active = inhibition mostly above about 10%, no sharp cut-off; inactive = mostly below about 6.7%
C-LANA FP – inhibitors of KSHV LANA C-terminal domain DNA binding | AID 504423 | inhibition, % at 9 µM | 0.078% of 340,000 active | MBP-C-LANA/FAM-LBS DNA binding, fluorescence polarization;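 active = highest replicate inhibition at or above 60% at 9 µM, even if other replicates fall short; inactive = all replicates below 60% inhibition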;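 note: 0% = neutral control wells and 100% = 4 µM acridine orange control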
Keap1-Nrf2 PPI – Keap1-Nrf2 (human) interaction inhibition. 0.15% of 340,000 active. inhibition, % at 9.4 µM. Keap1 Kelch-Nrf2 peptide fluorescence polarization, 1536-well. AID 504523; in the data active = inhibition above about 12%;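 note: human Keap1 Kelch domain with fluorescein labeled Nrf2 9mer peptide probe; 0% = neutral control wells and 100% = peptide positive control; higher means more block of Keap1 binding to Nrf2 peptide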
RTF Ca sens inh – cardiac RTF calcium desensitization | P19429+P45379 | IANBD-labeled cardiac RTF, Ca2+ fluorescence | inhibition, % at 7.15 µM | 0.12% of 340,000 active;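 active = inhibition above the mean inhibition of all tested compounds plus 3 SD, cut at about 17% in these data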;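 note: assay run at fixed EC70 calcium of 1.6 mM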
cardiac RTF act – increases calcium sensitivity of human cardiac regulated thin filaments; IANBD-labeled TnC RTF fluorescence at EC20 calcium; 0% EC20 calcium, 100% full calcium; 0.24% of 340,000 active; activation, % at 7.2 µM; P19429+P45379; AID 493008;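 active = activation above the mean over all tested compounds plus 3 SD, cut at about 30% in these data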;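 note: rise in fluorescence read as greater calcium sensitivity of cardiac thin filaments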
Keap1 Kelch bind – Keap1 (human) Kelch domain binding; shares compounds with Keap1-Nrf2 PPI; Keap1 Kelch thermal shift, delta Tm; active compounds read high; max delta Tm, degrees C; 8% of 400 active; AID 651823; in the data active = max delta Tm above about 0.48 degrees C
Dye-only ctr – shifts Sypro Orange melt without protein, a false positive. shares compounds with Keap1-Nrf2 PPI. Sypro Orange dye-only thermal melt, no protein, delta Tm; top dose 26 µM. delta Tm, degrees C (concentration not given with the values). 140 tested, under 10 active;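 active = at highest dose tested, delta Tm positive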
Starred values were filed as active, the others as inactive; · = not tested or not shown; + = active, no number.

SMILES | LANA-H2B inh | C-LANA FP | Keap1-Nrf2 PPI | RTF Ca sens inh | cardiac RTF act | Keap1 Kelch bind | Dye-only ctr
CC1CCN(c2ccc3c(c2)S(=O)(=O)c2ccccc2C3=O)CC1 | 1.6 | 24.2 | 20.9* | -30.1 | 20.6 | 0.32 | ·
Cc1nc2ccccc2n2c(O)c(CC(=O)O)cc12 | 26.7* | 58.5 | 21.6* | -197.1 | 125.2* | 0.46* | ·
N#C/C(=C\c1c(F)cccc1Cl)S(=O)(=O)c1ccccn1 | -7.0 | -0.8 | -3.4 | -2.5 | 2.6 | · | ·
Cc1nc(Cl)c(C#N)cc1-c1ccccc1 | 0.0 | -0.5 | -0.2 | -4.8 | 0.3 | · | ·
CCOC(=O)N1CCN(C(=O)c2ccc(NC(=O)c3ccc(C)cc3)cc2)CC1 | 0.0 | 0.2 | -3.9 | 1.8 | -8.1 | · | ·
COc1ccc(NC(=S)Nc2ccccc2)cn1 | 1.6 | 2.0 | 2.6 | -2.2 | 0.2 | · | ·
O=C(O)c1cc(N/N=C/c2ccc(N3CCOCC3)s2)ccc1Cl | · | 40.1 | 3.7 | -6.0 | 1.8 | · | ·
CCOC(=O)c1c(C)oc2c1c(C=NCCO)c(O)c1ccccc12 | · | 7.8 | 22.6* | -20.9 | 24.0 | -0.18 | -28.7
Cc1ccc(C(=O)C2CCOC(C)(C)C2)cc1 (stereo not given) | -2.8 | -1.9 | -2.4 | -27.4 | -0.5 | · | ·
Cc1c(OCC(=O)NCc2ccncc2)ccc2c3c(c(=O)oc12)CCCC3 | 2.1 | -0.3 | -0.7 | -4.4 | 3.2 | · | ·
C=CCOC(=O)C1=C[C@H](c2csc3ccccc23)C[C@H](OCc2ccc(CO)cc2)O1 | -2.8 | 43.8 | 16.9* | -17.6 | -3.0 | -0.19 | -27.2
CC(C)N1CC=C2C(C#N)=C(N)C(C#N)(C#N)C(c3ccccc3)C2C1 (stereo not given) | + | 33.3 | 12.4* | -77.4 | 46.0* | -0.09 | -29.7
Cc1cccc(-n2ccnc2SCC(=O)Nc2cccc(S(=O)(=O)NC3=NCCC3)c2)c1C | · | -0.4 | -4.9 | -12.9 | 3.9 | · | ·
Nc1cccc(N2C(=O)c3cccc4c(N)ccc(c34)C2=O)c1 | 25.7* | 87.9* | 17.2* | -375.6 | 290.6* | 0.04 | ·
NC(=O)C1CCN(C2=C(Cl)C(=O)c3ccccc3C2=O)CC1 | 7.9 | -1.0 | 14.1* | 0.3 | -2.6 | 0.14 | ·
O=c1cc(C(F)(F)F)nc(SCc2cccnc2)[nH]1 | 1.5 | 0.7 | -0.7 | -3.6 | -2.9 | · | ·
O=C(NNc1ncnc2sccc12)c1ccc(Cl)cc1 | 0.7 | 16.4 | 27.3* | · | · | -0.05 | ·
CCOCCCn1c(=NC(=O)c2cccs2)c(C#N)cc2c(=O)n3ccccc3nc21 | 35.0* | 30.4 | 22.6* | -20.8 | 9.8 | -0.12 | ·
C=CCNC(=O)CC1Nc2c3ccccc3nc(=S)n2C1=O (stereo not given) | -0.1 | -1.8 | -2.3 | -6.4 | 0.2 | · | ·
Cc1ccc(NC(=O)CN2C(=O)C3CCCCN3C(=O)c3ccccc32)cc1 (stereo not given) | -5.6 | -0.6 | 0.4 | -17.7 | 7.6 | · | ·
O=C(O)c1ccccc1C1=Nc2ccc(O)cc2Oc2cc(O)ccc21 | 16.9* | 110.9* | 69.9* | -159.2 | 117.0* | -0.06 | -27.1
Cc1cc(C)c(S(C)(=O)=O)c(=O)[nH]1 | 4.6 | 0.2 | -3.9 | -13.8 | 14.1 | · | ·
CCCCN(C(=O)CC1CCCCC1)c1c(N)n(CC(C)C)c(=O)[nH]c1=O | 71.1* | · | 49.8* | -9.8 | 1.7 | -0.14 | ·
CN1CCCC(CC2c3ccccc3Sc3ccccc32)C1 (stereo not given) | 3.2 | -0.2 | 2.2 | 4.7 | -3.2 | · | ·
c1coc(CNC2CCCCC2)c1 | 1.4 | 1.5 | -2.6 | -3.2 | 1.1 | · | ·
SMILES | LANA-H2B inh | C-LANA FP | Keap1-Nrf2 PPI | RTF Ca sens inh | cardiac RTF act | Keap1 Kelch bind | Dye-only ctr
O=C(CCCCl)NC(=S)Nc1ccc(N2CCOCC2)cc1 | -0.7 | 14.6 | 32.8* | · | · | -0.14 | -22
COc1cc2c3nnc(-c4ccc(F)cc4)c-3cn(Cc3ccccc3F)c2cc1OC | · | 32.0 | 17.4* | 0.3 | 4.7 | -0.19 | ·
CCOC(=O)c1c(NC(=O)CN2CCN(S(=O)(=O)c3cc(Cl)ccc3Cl)CC2)sc(C(=O)N(C)C)c1C | · | 16.9 | 27.3* | -4.9 | 2.8 | -0.11 | ·
CCOC(=O)c1cnc2ccccc2c1NCc1ccco1 | -13.6 | 0.1 | -4.1 | 2.1 | 0.3 | · | ·
CCCCNC(=S)Nc1ccc(OC)nc1 | -0.3 | 16.1 | 12.1* | -13.8 | 2.7 | -0.14 | ·
COc1cc(CO)ccc1Oc1nc2ccccc2n2cnnc12 | -3.8 | 25.8 | 30.8* | 2.9 | -1.8 | -0.19 | ·
N#Cc1cccc(NS(=O)(=O)c2ccccc2Cl)c1 | 0.3 | -0.4 | -3.1 | -11.3 | -0.9 | · | ·
COc1cccc2c1C(=O)c1c(O)c3c(c(O)c1C2=O)CC(O)(C(C)=O)CC3OC1CC(N(C)C)C(O)C(C)O1 (stereo not given) | · | 117.3* | + | -269.2 | 190.0* | -0.12 | ·
N#Cc1nc(COc2ccc(Br)cc2)oc1N1CCCCCC1 | -3.4 | 0.3 | -6.6 | 0.9 | 9.1 | · | ·
CCCN1CNC(=S)N(c2cc(C)ccc2C)C1 | -10.8 | 1.5 | 12.9* | -8.4 | -2.1 | -0.1 | ·
COc1ccc(S(=O)(=O)Nc2cccc(F)c2C)cc1C(=O)N1CCOCC1 | -0.8 | -1.1 | 0.8 | -4.1 | -0.9 | · | ·
Cc1ccccc1OCCC(=O)Nc1cc(S(=O)(=O)N2CCCCC2)ccc1N1CCN(C)CC1 | · | 28.2 | 54.1* | -11.8 | 18.0 | 0.02 | ·
Cc1cccc(N2C(=O)c3cccc4c(N(C)CCO)ccc(c34)C2=O)c1 | 19.7* | 67.7* | 12.4* | -273.4 | 330.6* | -0.01 | ·
COc1cc(NS(=O)(=O)c2ccc(NC(=S)NC(=O)/C=C/c3ccco3)cc2)ncn1 | · | 34.3 | 16.5* | -8.1 | -7.0 | 0.83* | ·
Cc1cccc(NC(=O)c2sc(NC(=O)COc3ccccc3)c(C#N)c2C)c1C | -0.8 | 0.8 | 3.1 | 6.5 | -0.3 | · | ·
S=c1[nH]nc(-c2cc(-c3ccccc3)n[nH]2)n1/N=C/C=C/c1ccco1 | 0.3 | · | · | · | · | · | ·
CCCCCC(=O)N1CCCC1 | 0.5 | -2.4 | 16.5* | -1.6 | 2.0 | -0.08 | -22.8
CCN(CC)C(=O)C1c2ccccc2Oc2ccccc21 | 13.7* | 76.7* | 39.0* | 1.5 | -7.9 | -0.12 | ·
O=C(CCCCCCCCC(=O)N1CCCCC1)N1CCCCC1 | · | -0.3 | -0.2 | 0.6 | -1.7 | · | ·
O=C(COC(=O)c1ccncc1)Nc1cccc2ccccc12 | -1.7 | 9.7 | 14.1* | -11.1 | 4.8 | -0.09 | ·
CCCCNC(=O)C1c2ccccc2Oc2ccccc21 | 0.1 | 1.8 | 4.2 | -3.0 | 1.3 | · | ·
CC(Oc1ccccc1)C(=O)Nc1nnc(S(=O)(=O)N2CCCCCC2)s1 (stereo not given) | -1.6 | -0.5 | 0.7 | -8.8 | 0.0 | · | ·

Screens: PubChem, several laboratories
